Reference: PubChem BioAssay (Tox21)
Results filed as inconclusive are left out. Entries that show only a call come without a potency. Some structures have more than one record in an assay (separate samples or runs), and their calls can disagree. The source made the active and inactive calls. Calls come from the whole dose curve.

Columns and labels:
[1] = molecular target: Acetylcholinesterase (Homo sapiens) (UniProt P22303); test: Acetylcholinesterase (AChE) small molecule antagonists: colormetric cell-based qHTS assay (AID 1347395); details: SH-SY5Y cells AChE activity, colorimetric (Ellman); series mostly up to 115 µM; note: nearly all actives have a fitted effect of over 30% in size; note: potency is the fitted concentration of half-maximal effect
Outline: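 Neuroblastoma line SH-SY5Y supplied the enzyme; cells were preincubated with compound for 30 min at 37 C and 5% CO2. Acetylthiocholine with DTNB was then added for 90 min at 37 C, and thiocholine was measured by colour.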

[2] = molecular target: Acetylcholinesterase (Homo sapiens) (UniProt P22303); test: Acetylcholinesterase (AChE) small molecule antagonists: enzyme-based qHTS assay (AID 1347397); details: Potency: AChE enzyme activity inhibition; outcome: AChE enzyme activity inhibition; series mostly up to 115 µM; note: nearly all actives have a fitted effect of over 55% in size; note: potency is the fitted concentration of half-maximal effect
Outline: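 Recombinant human AChE, dispensed at 50 mU/mL, was preincubated with Tox21 10K compounds or DMSO vehicle for 30 min at room temperature. DTNB plus acetylthiocholine was then added, and thiocholine was measured colorimetrically after a further 10 min.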

[3] = molecular target: Acetylcholinesterase (Homo sapiens) (UniProt P22303); test: Acetylcholinesterase (AChE) small molecule antagonists: fluorescence cell-based qHTS assay (AID 1347398); details: SH-SY5Y cells; Potency: AChE activity; outcome: AChE activity; series mostly up to 115 µM; note: nearly all actives have a fitted effect of over 50% in size; note: potency is the fitted concentration of half-maximal effect
Outline: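 Human SH-SY5Y cells were plated overnight at 37 C, exposed to compound for 30 min at 37 C, 5% CO2, then given acetylthiocholine plus Thiolite Green for 40 min at room temperature; thiocholine fluorescence (Ex/Em 490/520 nm) reports endogenous AChE activity.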

[4] = molecular target: Acetylcholinesterase (Homo sapiens) (UniProt P22303); test: Acetylcholinesterase (AChE) small molecule antagonists: enzyme-based qHTS assay with human liver microsomes (AID 1347399); details: Potency: qHTS inhibition; outcome: qHTS inhibition; series mostly up to 115 µM; note: nearly all actives have a fitted effect of over 60% in size
Outline: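 Recombinant human AChE (50 mU/mL in the enzyme mix) and human liver microsomes (0.25 mg/mL final) were preincubated with compound and NADPH (0.25 mg/mL final) for 30 min at 37 C. Acetylthiocholine/DTNB was then added; thiocholine was read colorimetrically after 10 min at room temperature.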

Acetylcholinesterase (Homo sapiens), sequence (P22303 whole entry, looked up): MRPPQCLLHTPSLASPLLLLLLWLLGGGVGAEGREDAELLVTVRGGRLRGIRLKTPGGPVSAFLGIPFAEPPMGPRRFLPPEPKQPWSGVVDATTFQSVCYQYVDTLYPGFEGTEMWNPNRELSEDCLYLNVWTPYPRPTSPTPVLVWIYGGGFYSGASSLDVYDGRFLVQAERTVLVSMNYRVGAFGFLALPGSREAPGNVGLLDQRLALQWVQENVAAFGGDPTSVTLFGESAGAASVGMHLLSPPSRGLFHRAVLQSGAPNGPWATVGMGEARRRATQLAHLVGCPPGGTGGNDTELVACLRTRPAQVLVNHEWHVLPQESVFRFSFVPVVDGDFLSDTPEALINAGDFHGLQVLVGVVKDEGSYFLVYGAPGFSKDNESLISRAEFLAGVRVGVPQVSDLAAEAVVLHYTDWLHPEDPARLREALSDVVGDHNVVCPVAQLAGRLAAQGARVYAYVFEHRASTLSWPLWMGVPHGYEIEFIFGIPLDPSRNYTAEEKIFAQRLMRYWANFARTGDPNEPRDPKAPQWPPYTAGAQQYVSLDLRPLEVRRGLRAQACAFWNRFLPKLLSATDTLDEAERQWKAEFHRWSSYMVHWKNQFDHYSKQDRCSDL

Compound | Potency [1] | Potency [2] | Potency [3] | Potency [4] | outcome [1] | outcome [2] | outcome [3] | outcome [4]
Cc1cc(=O)n(-c2ccccc2)n1C | inactive | inactive | inactive | inactive | – | – | – | –
NC(CO)C(=O)NNCc1ccc(O)c(O)c1O (stereo not given) | inactive | inactive | inactive | inactive | – | – | – | –
C=CCOCC(CC)(CO)COCC=C | inactive | inactive | inactive | inactive | – | – | – | –
C=C(C)C(=O)OCCOCCOCCOC(=O)C(=C)C | inactive | inactive | inactive | inactive | – | – | – | –
Oc1cccc(O)c1 | inactive | inactive | inactive | inactive | – | – | – | –
N[C@@H](Cc1cc(I)c(Oc2ccc(O)c(I)c2)c(I)c1)C(=O)O | inactive | inactive | inactive | inactive | – | – | – | –
C=C(C)C(=O)NCCC[N+](C)(C)C | inactive | inactive | inactive | inactive | – | – | – | –
CNC[C@H](O)c1ccc(O)c(O)c1 | – | – | – | – | inactive | inactive | inactive | inactive
CC(=O)[C@H]1CC[C@H]2[C@@H]3C[C@H](C)C4=CC(=O)CC[C@]4(C)[C@H]3[C@@H](O)C[C@]12C | inactive | inactive | inactive | inactive | – | – | – | –
O=C(O)CNc1ccccc1 | inactive | inactive | inactive | inactive | – | – | – | –
CC(C)(C)NC[C@H](O)COc1cccc2c1CCCC2=O | inactive | inactive | inactive | inactive | – | – | – | –
Oc1c(Cl)cc(Cl)c2cccnc12 | inactive | inactive | inactive | inactive | – | – | – | –
CCCC1C(CC)=CC(CC)=CN1c1ccccc1 (stereo not given) | inactive | inactive | inactive | inactive | – | – | – | –
Fc1ccc([C@@H]2CCNC[C@H]2COc2ccc3c(c2)OCO3)cc1 | inactive | inactive | inactive | inactive | – | – | – | –
CC(CO)(CO)CO | inactive | inactive | inactive | inactive | – | – | – | –
Cn1c([N+](=O)[O-])cnc1COC(N)=O | inactive | inactive | inactive | inactive | – | – | – | –
CCOC(=O)[C@H](O)[C@@H](O)C(=O)OCC | inactive | inactive | inactive | inactive | – | – | – | –
CCCCCOC(=O)Nc1nc(=O)n([C@@H]2O[C@H](C)[C@@H](O)[C@H]2O)cc1F | inactive | inactive | inactive | inactive | – | – | – | –
COc1ccccc1NC(=O)CC(C)=O | inactive | inactive | inactive | inactive | – | – | – | –
COC(=O)Nc1ccc(Cl)c(Cl)c1 | inactive | inactive | inactive | inactive | – | – | – | –

Compound | Potency [1] | Potency [2] | Potency [3] | Potency [4] | outcome [1] | outcome [2] | outcome [3] | outcome [4]
C=C(C)C(=O)Nc1ccc(Cl)c(Cl)c1 | inactive | inactive | inactive | inactive | – | – | – | –
CC(C)C(=O)c1c(C(C)C)nn2ccccc12 | inactive | inactive | inactive | inactive | – | – | – | –
O=S(=O)(O)CC(O)CCl (stereo not given) | inactive | inactive | inactive | inactive | – | – | – | –
COC1=CC(=O)C[C@@H](C)[C@]12Oc1c(Cl)c(OC)cc(OC)c1C2=O | inactive | inactive | inactive | inactive | – | – | – | –
Cn1cnc([N+](=O)[O-])c1Sc1ncnc2nc[nH]c12 | inactive | inactive | inactive | inactive | – | – | – | –
CC(COCC(C)OC(=O)c1ccccc1)OC(=O)c1ccccc1 (stereo not given) | inactive | inactive | inactive | inactive | – | – | – | –
Cc1nc2ccc(Cl)cc2[nH]1 | inactive | inactive | 25.1 µM (active) | inactive | – | – | – | –
O=Cc1ccc(CO)o1 | inactive | inactive | inactive | inactive | – | – | – | –
CCN(CCC#N)c1ccc(N=Nc2c(Cl)cc([N+](=O)[O-])cc2Cl)cc1 | inactive | inactive | inactive | inactive | – | – | – | –
Cc1cc(CCC(=O)OCCOCCOCCOC(=O)CCc2cc(C)c(O)c(C(C)(C)C)c2)cc(C(C)(C)C)c1O | inactive | inactive | inactive | inactive | – | – | – | –
O=C(O)CCC(=O)O | inactive | inactive | inactive | inactive | – | – | – | –
COc1cccc2sc(N)nc12 | inactive | inactive | inactive | inactive | – | – | – | –
O=c1cc(-c2ccccc2)oc2ccccc12 | inactive | inactive | inactive | inactive | – | – | – | –
O=Cc1cc2ccccc2o1 | inactive | inactive | inactive | inactive | – | – | – | –
COc1nccnc1NS(=O)(=O)c1ccc(N)cc1 | inactive | inactive | inactive | inactive | – | – | – | –
CCOC(=O)C1=C(C)NC(C)=C(C(=O)OC)C1c1cccc(Cl)c1Cl (stereo not given) | inactive | inactive | inactive | inactive | – | – | – | –
O=CNNC=O | inactive | inactive | inactive | inactive | – | – | – | –
SC1CCCC1 | inactive | inactive | inactive | inactive | – | – | – | –
O=C(NCc1ncc(C(F)(F)F)cc1Cl)c1c(Cl)cccc1Cl | inactive | inactive | inactive | inactive | – | – | – | –
CCN(CC)C(=O)c1cccc(C)c1 | inactive | inactive | inactive | inactive | – | – | – | –

Compound | Potency [1] | Potency [2] | Potency [3] | Potency [4] | outcome [1] | outcome [2] | outcome [3] | outcome [4]
CCc1ccc(C(c2ccc(CC)cc2)C(Cl)Cl)cc1 | inactive | inactive | inactive | inactive | – | – | – | –
COc1cc(S(=O)(=O)Nc2ccccc2)c(OC)cc1N | inactive | inactive | inactive | inactive | – | – | – | –
CC(C)=CC(=O)O | inactive | inactive | inactive | inactive | – | – | – | –
BrC1CCC(Br)C(Br)CCC(Br)C(Br)CCC1Br (stereo not given) | inactive | inactive | inactive | inactive | – | – | – | –
[Cl][Dy]([Cl])[Cl] | inactive | inactive | inactive | inactive | – | – | – | –
Cc1ccc(C(C)(C)C)cc1 | inactive | inactive | inactive | inactive | – | – | – | –
C=CC(C)(C)C | inactive | inactive | inactive | inactive | – | – | – | –
Nc1cc(Cl)cc(S(=O)(=O)O)c1O | inactive | inactive | inactive | inactive | – | – | – | –
Cc1ccc(C(=O)Nc2ccc(S(=O)(=O)O)c3cc(S(=O)(=O)O)cc(S(=O)(=O)O)c23)cc1NC(=O)c1cccc(NC(=O)Nc2cccc(C(=O)Nc3cc(C(=O)Nc4ccc(S(=O)(=O)O)c5cc(S(=O)(=O)O)cc(S(=O)(=O)O)c45)ccc3C)c2)c1 | inactive | inactive | inactive | inactive | – | – | – | –
Cc1cccc(C(=O)O)c1[N+](=O)[O-] | inactive | inactive | inactive | inactive | – | – | – | –
O=C(O)c1ccc(-n2nc(-c3ccccc3O)nc2-c2ccccc2O)cc1 | inactive | inactive | inactive | inactive | – | – | – | –
Oc1cc2ccccc2cc1O | inactive | inactive | inactive | inactive | – | – | – | –
CS(C)(=O)=O | inactive | inactive | inactive | inactive | – | – | – | –
O=C(O)c1cccc(C(=O)O)n1 | inactive | inactive | inactive | inactive | – | – | – | –
CCCCCCCCCCn1cc[n+](CCCCCCCCCC)c1C | 79.8 µM (active) | 35.6 µM (active) | 40 µM (active) | inactive | – | – | – | –
O=C(NCCc1c[nH]c2ccccc12)c1cccnc1 | inactive | inactive | inactive | inactive | – | – | – | –
O=C1C=CC(=O)N1c1ccccc1 | inactive | inactive | 35.6 µM (active) | inactive | – | – | – | –
C[Si]1(C)N[Si](C)(C)N[Si](C)(C)N1 | inactive | inactive | inactive | inactive | – | – | – | –
O=c1n(CCO)c(=O)n(CCO)c(=O)n1CCO | inactive | inactive | inactive | inactive | – | – | – | –
CCCCOC(=O)c1ccc(O)cc1 | inactive | inactive | 36 µM (active) and inactive | inactive | – | – | – | –
